Experimental data from the supplement of paper PMC3545927.
Some of the results follow. The hit rate among all sequences tested is not known here.

B1: HC2350 (peptide)
chain: CAEVVCHRPSAGNASASA
B2: HC1808 (peptide)
chain: CADWMEECSQAGNASASA
B3: HC2086 (peptide)
chain: CAVVCCSMSMAGNASASA
B4: FS-477 (peptide)
chain: CAPSQRSKRPAGNASASA
B5: FS-248 (peptide)
chain: CAHPQRSKKAAGNASASA
B6: FS-1530 (peptide)
chain: CAGWLRSKKAAGNASASA
B7: FS-388 (peptide)
chain: CAVTQRSKRAAGNASASA
B8: HC770 (peptide)
chain: CAVPQSFQVAAGNASASA
B9: FS-1496 (peptide)
chain: CATQQRSKRAAGNASASA
B10: HC1447 (peptide)
chain: CAGRKPARLIAGNASASA
B11: FS-708 (peptide)
chain: CARHVRISRSAGNASASA
B12: FS-835 (peptide)
chain: CAPAGRISRSAGNASASA
B13: FS-2026 (peptide)
chain: CARHVRSYNHAGNASASA
B14: HC229 (peptide)
chain: CAIPLVGAPLAGNASASA
B15: HC512 (peptide)
chain: CAYGVGSSIAAGNASASA
B16: FS-943 (peptide)
chain: CALRLRGPRAAGNASASA
B17: HC1216 (peptide)
chain: CAKCPCQVPSAGNASASA
B18: HC637 (peptide)
chain: CALTPLRDWAAGNASASA
B19: HC1493 (peptide)
chain: CALDPQARVAAGNASASA
B20: FS-1252 (peptide)
chain: CAQRQRAKRNAGNASASA
B21: FS-360 (peptide)
chain: CALRPRQRRAAGNASASA
B22: FS-445 (peptide)
chain: CAKCPRQRRAAGNASASA
B23: HC1394 (peptide)
chain: CAQRQKKVTFAGNASASA
B24: FS-543 (peptide)
chain: CAISPRQRRAAGNASASA
B25: FS-272 (peptide)
chain: CALRWRQRRAAGNASASA
B26: HC1045 (peptide)
chain: CAISGIQYLAAGNASASA
B27: FS-138 (peptide)
chain: CAPRARCRRAAGNASASA
B28: FS-449 (peptide)
chain: CAKIPRFRRIAGNASASA
B29: FS-614 (peptide)
chain: CALRPRFRREAGNASASA
B30: HC1520 (peptide)
chain: CAARAACRAAAGNASASA
B31: HC195 (peptide)
chain: CARRPEGRTWAGNASASA
B32: HC1431 (peptide)
chain: CASVWKDLLEAGNASASA
B33: HC1135 (peptide)
chain: CASSLTVTQLAGNASASA
B34: HC1244 (peptide)
chain: CADVAVLTSMAGNASASA
B35: HC2490 (peptide)
chain: CASVPCSAHLAGNASASA
B36: HC1262 (peptide)
chain: CAASQLSAPSAGNASASA
B37: HC78 (peptide)
chain: CATTPCNGSWAGNASASA
B38: HC579 (peptide)
chain: CARYISWCLWAGNASASA
B39: HC2259 (peptide)
chain: CAEVVTSTWPAGNASASA
B40: FS-86 (peptide)
chain: CARPQPQRRAAGNASASA
B41: FS-347 (peptide)
chain: CALAQRQRRIAGNASASA
B42: FS-1253 (peptide)
chain: CAQRQRQRRAAGNASASA
B43: FS-2351 (peptide)
chain: CARLKRRVKSAGNASASA
B44: FS-3196 (peptide)
chain: CARLKKKVKQAGNASASA
B45: FS-2708 (peptide)
chain: CARLKRRLVPAGNASASA

Target: furin, P09958
Experiment: furin cleavage Z-score vs untreated control; higher = more cleavage, active = 3.5 or more, inactive = 1 or less, 8 variable residues between constant flanks
In short: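 The cleavage Z-score was derived for purified furin acting on 8-mer peptides held on magnetic beads and fused to a cDNA oligonucleotide. Digests lasted 7.5, 15 or 30 min at 1:10 enzyme:substrate in 50 mM HEPES pH 7.5 with CaCl2 and NaCl. Sequencing counts of released DNA, log-transformed against furin-free reactions, were lowess-adjusted and scaled by median absolute deviation.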

Sequence of furin, P09958 (P09958 whole entry): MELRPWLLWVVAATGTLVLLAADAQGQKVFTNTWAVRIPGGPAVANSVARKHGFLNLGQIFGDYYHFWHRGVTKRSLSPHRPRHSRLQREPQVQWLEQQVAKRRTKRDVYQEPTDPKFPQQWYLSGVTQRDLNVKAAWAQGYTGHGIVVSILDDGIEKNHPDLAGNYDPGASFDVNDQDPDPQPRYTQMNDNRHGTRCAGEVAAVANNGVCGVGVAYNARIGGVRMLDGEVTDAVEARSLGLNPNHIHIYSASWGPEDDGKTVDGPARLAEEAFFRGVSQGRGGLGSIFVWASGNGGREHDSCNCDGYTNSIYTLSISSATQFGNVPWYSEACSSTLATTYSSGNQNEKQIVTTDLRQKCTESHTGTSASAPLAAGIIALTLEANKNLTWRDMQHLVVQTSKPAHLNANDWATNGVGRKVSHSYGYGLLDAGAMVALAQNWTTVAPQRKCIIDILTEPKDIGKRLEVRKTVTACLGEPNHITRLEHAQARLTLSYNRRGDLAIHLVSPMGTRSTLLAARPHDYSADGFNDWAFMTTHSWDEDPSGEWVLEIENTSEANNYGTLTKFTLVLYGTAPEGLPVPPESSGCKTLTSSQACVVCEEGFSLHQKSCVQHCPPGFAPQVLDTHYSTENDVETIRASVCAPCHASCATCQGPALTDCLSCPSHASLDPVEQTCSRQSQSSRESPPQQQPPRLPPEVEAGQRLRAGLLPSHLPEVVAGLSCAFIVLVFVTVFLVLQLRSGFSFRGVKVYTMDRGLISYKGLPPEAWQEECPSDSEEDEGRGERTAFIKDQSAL

Sequence	furin cleavage Z-score (7.5 min)	furin cleavage Z-score (15 min)	furin cleavage Z-score (30 min)
B1	-0.3 (inactive)	0.778 (inactive)	0.34 (inactive)
B2	0.73 (inactive)	-0.408 (inactive)	-0.438 (inactive)
B3	0.14 (inactive)	-1.35 (inactive)	0.14 (inactive)
B4	-0.582 (inactive)	0.273 (inactive)	-0.55 (inactive)
B5	-0.0765 (inactive)	0.432 (inactive)	1.4
B6	-0.625 (inactive)	-0.994 (inactive)	-0.39 (inactive)
B7	10.4 (active)	9.15 (active)	7.46 (active)
B8	-0.249 (inactive)	-1.95 (inactive)	-0.519 (inactive)
B9	7.63 (active)	7.61 (active)	6.89 (active)
B10	-1.48 (inactive)	-1.33 (inactive)	-0.697 (inactive)
B11	10.5 (active)	10.5 (active)	7.87 (active)
B12	6.15 (active)	10.5 (active)	8.23 (active)
B13	0.349 (inactive)	0.971 (inactive)	3.01
B14	-1.25 (inactive)	-1.1 (inactive)	-0.498 (inactive)
B15	-0.889 (inactive)	-1.2 (inactive)	0.412 (inactive)
B16	4.69 (active)	3.33	3.8 (active)
B17	0.69 (inactive)	0.244 (inactive)	-0.458 (inactive)
B18	-0.181 (inactive)	1.58	-0.616 (inactive)
B19	-1.42 (inactive)	-2.18 (inactive)	-0.348 (inactive)
B20	13.8 (active)	13.3 (active)	10.1 (active)
B21	7.42 (active)	7.73 (active)	6.07 (active)
B22	7.55 (active)	6.15 (active)	7.23 (active)
B23	1.32	-2.05 (inactive)	-3.25 (inactive)

Sequence	furin cleavage Z-score (7.5 min)	furin cleavage Z-score (15 min)	furin cleavage Z-score (30 min)
B24	7.77 (active)	6.99 (active)	6.1 (active)
B25	3.83 (active)	4.93 (active)	3.79 (active)
B26	-1.05 (inactive)	0.557 (inactive)	-1.83 (inactive)
B27	8.91 (active)	10.2 (active)	7.25 (active)
B28	0.2 (inactive)	0.191 (inactive)	2.93
B29	10 (active)	8.78 (active)	6.07 (active)
B30	-1.54 (inactive)	-0.427 (inactive)	-0.259 (inactive)
B31	-0.89 (inactive)	0.845 (inactive)	-0.916 (inactive)
B32	-0.463 (inactive)	0.374 (inactive)	-0.00259 (inactive)
B33	0.41 (inactive)	-0.51 (inactive)	-0.191 (inactive)
B34	0.796 (inactive)	0.438 (inactive)	-0.848 (inactive)
B35	0.673 (inactive)	0.436 (inactive)	1.54
B36	0.172 (inactive)	0.594 (inactive)	2.91
B37	-0.41 (inactive)	0.152 (inactive)	0.215 (inactive)
B38	-0.0545 (inactive)	0.138 (inactive)	0.846 (inactive)
B39	-1.41 (inactive)	-0.126 (inactive)	0.24 (inactive)
B40	2.58	5.58 (active)	5.07 (active)
B41	0.264 (inactive)	-0.423 (inactive)	0.578 (inactive)
B42	8.09 (active)	6.53 (active)	6.09 (active)
B43	4.89 (active)	6 (active)	4.82 (active)
B44	-1.36 (inactive)	-0.919 (inactive)	0.354 (inactive)
B45	2.61	4.61 (active)	5.01 (active)
